# Test results published in PubChem BioAssay (NCATS).
# Values joined by “and” are separate entries in the source; they are usually repeats but may differ in a detail not shown here. Equal entries are not always repeated. Results filed as inconclusive are left out. Entries that show only a call come without a potency. Active and inactive are the calls of the source. Unless noted, the call rests on the fitted dose curve.
# Columns and labels:
# [1] = qHTS for Inhibitors of the Functional Ribonucleoprotein Complex (vRNP) of Lassa (LASV) Arenavirus: LASV Primary Screen - GLuc reporter signal (AID 1347082; calls by dose curve; tested in HEK293 reporter line; further: nearly all actives have a fitted effect of over 60% in size)
# [2] = qHTS for Inhibitors of the Functional Ribonucleoprotein Complex (vRNP) of Lassa (LASV) Arenavirus: Viability assay - alamar blue signal for LASV Primary Screen (AID 1347083; calls by dose curve; tested in HEK293 reporter line; further: nearly all actives have a fitted effect of over 80% in size; further: potency means the concentration at half of the fitted maximal effect)
# [3] = qHTS for Inhibitors of the Functional Ribonucleoprotein Complex (vRNP) of Lymphocytic Choriomeningitis Arenaviruses (LCMV): Viability assay - alamar blue signal for LCMV Primary Screen (AID 1347085; calls by dose curve; tested in HEK293 reporter line; further: nearly all actives have a fitted effect of over 80% in size; further: potency means the concentration at half of the fitted maximal effect)
# [4] = molecular target: Nucleoprotein (Lymphocytic choriomeningitis virus (strain Armstrong)) (UniProt P09992); test: qHTS for Inhibitors of the Functional Ribonucleoprotein Complex (vRNP) of Lymphocytic Choriomeningitis Arenaviruses (LCMV): LCMV Primary Screen - GLuc reporter signal (AID 1347086); further: nearly all actives have a fitted effect of over 70% in size; further: potency means the concentration at half of the fitted maximal effect
# [5] = Primary qHTS for Huh7 cytotoxicity: counterscreen for inhibitors of MERS-S pseudotyped particle cell entry (AID 1479147); settings: outcome: dose series up to 57.1 µM unless noted
# [6] = Primary qHTS for inhibitors of MERS-S pseudo-typed particle cell entry (AID 1479149); further: nearly all actives have a fitted effect of over 60% in size
# [7] = Primary qHTS for Vero E6 cytotoxicity: counterscreen for inhibitors of SARS-S pseudo-typed particle cell entry (AID 1479150); settings: outcome: dose series up to 57.1 µM unless noted
# [8] = Cytotoxicity counterscreen for inhibitors of SARS-CoV-2 cell entry (AID 1645845); further: nearly all actives have a fitted effect of over 50% in size
# Outline: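 Expi293F/hACE2 cells seeded overnight; cpd pin-transferred in DMSO, 1 h preincubation, + media, 48 h 37 C 5% CO2; ATPLite 1step luminescence; normalized to cells and no cells.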
# CRL-7250 = normal cell line; test: qHTS assay to identify novel small-molecules to repurpose for Merkel cell carcinoma treatment (AID 1296009; active means well fitted curve in the direction sought with a large enough effect; an effect the other way counts as inactive or inconclusive; further: nearly all actives have a fitted effect of over 60% in size); settings: MCC and control cell lines, CellTiter-Glo viability, 72 h; series mostly up to 92 µM
# Outline: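 Cells exposed to NPC (8-point) and MIPE (11-point) compound dilutions for 72 hr at 37 degree celsius; viability read by CellTiter-Glo luminescence, normalized to no-cell and DMSO in-plate controls.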
# [9] = Confirmatory qHTS for VERO E6 Cytotoxicity Assay: Counterscreen for SARS-CoV-2 CPE Assay (AID 1508605); further: nearly all actives have a fitted effect of over 60% in size
# [10] = Confirmatory qHTS for activators (rescue) of SARS-CoV-2 Cytopathic Effect (CPE) (AID 1508606); further: nearly all actives have a fitted effect of over 70% in size; further: potency means the concentration at half of the fitted maximal effect
# [11] = Primary qHTS to identify inhibitors of SARS-CoV-2 cell entry (AID 1645846); settings: activity change, negative = inhibition: at 57.1 µM (top of the series) unless noted; further: nearly all actives have a fitted effect of over 45% in size; further: potency means the concentration at half of the fitted maximal effect
# Outline: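 Luminescence readout (Bright-Glo luciferase) 48 h after pseudoparticle addition. HEK293-ACE2 cells, 1500/well; compound pre-incubation 1 h; Normalized to spike PP and bald PP.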
# [12] = Primary qHTS for inhibitors of SARS-S pseudo-typed particle cell entry (AID 1479145); further: nearly all actives have a fitted effect of over 45% in size
# [13] = qHTS Assay for Lipid Storage Modulators (AID 1519); settings: Drosophila S3 cells, BODIPY lipid droplet/cell ratio, laser cytometry, cells loaded with oleic acid
# Outline: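 Cells seeded at 5,000 per well were treated with compounds over a concentration series and loaded with oleic acid (400 uM, as added). Lipid droplet fluorescence (488 nm excitation, 500-530 nm channel) was read by laser-scanning cytometry and normalized to 20 uM Triacsin C.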
# [14] = qHTS profiling of the MIPE4 collection as inhibitors of Plasmodium falciparum (3D7) proliferation (AID 743344; call rule not given here); settings: P. falciparum 3D7 in erythrocytes, SYBR Green DNA fluorescence, 72 h; at 28.5 µM (top of the series) unless noted
# Outline: (§1)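 Erythrocytes infected with P. falciparum (0.3% parasitemia, 2.5% hematocrit) incubated with compounds 72 h at 37 C, 5% CO2. Lysis with saponin/Triton buffer containing SYBR Green I, overnight at room temperature in the dark; DNA fluorescence (485/535 nm) normalised to 0.29 uM artemisinin and DMSO.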
# [15] = qHTS profiling of the MIPE4 collection as inhibitors of Plasmodium falciparum (DD2) proliferation (AID 743345; call rule not given here); settings: P. falciparum Dd2 in erythrocytes, SYBR Green DNA, 72 h; at 28.5 µM (top of the series) unless noted
# Outline: as §1
# [16] = qHTS profiling of the MIPE4 collection as inhibitors of Plasmodium falciparum (DD2) proliferation (Rep 2) (AID 743346; call rule not given here); settings: P. falciparum Dd2 in erythrocytes, SYBR Green DNA, 72 h; at 28.5 µM (top of the series) unless noted
# Outline: as §1
# [17] = Validation screen for inhibitors of Lassa infection (AID 463096)
# [18] = Inducers of the Endoplasmic Reticulum Stress Response (ERSR) in human glioma: Validation (AID 504836; active means well fitted curve in the direction sought with a large enough effect; an effect the other way counts as inactive or inconclusive)
# Outline: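 Stably transfected U87-MG human glioma cells carrying a GRP78-based luminescent sensor were seeded at 1000 cells/well, pin-dosed with compounds and incubated 16 h. Luciferase reagent was then added, and end-point luminescence was read after 10 min at room temperature.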
# Chain of Nucleoprotein (Lymphocytic choriomeningitis virus (strain Armstrong)) (P09992 whole entry, looked up): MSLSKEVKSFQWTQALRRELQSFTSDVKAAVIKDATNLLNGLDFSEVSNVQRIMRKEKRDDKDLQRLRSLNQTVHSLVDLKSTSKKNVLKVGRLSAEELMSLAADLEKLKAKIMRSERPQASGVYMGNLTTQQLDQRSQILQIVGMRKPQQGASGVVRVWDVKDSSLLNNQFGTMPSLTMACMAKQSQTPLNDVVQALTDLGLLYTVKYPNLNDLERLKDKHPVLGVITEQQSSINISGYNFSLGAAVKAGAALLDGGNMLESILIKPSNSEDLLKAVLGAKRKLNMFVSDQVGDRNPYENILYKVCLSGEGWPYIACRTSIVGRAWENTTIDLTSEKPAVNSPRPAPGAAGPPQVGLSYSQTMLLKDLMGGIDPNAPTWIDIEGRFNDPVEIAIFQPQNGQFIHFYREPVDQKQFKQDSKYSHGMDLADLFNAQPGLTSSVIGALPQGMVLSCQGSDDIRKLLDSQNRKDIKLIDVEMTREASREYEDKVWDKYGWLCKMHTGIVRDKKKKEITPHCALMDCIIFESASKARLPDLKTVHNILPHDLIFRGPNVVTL
smiles,measurement,setting,value
O=C(O)CCC=CCC[C@@H]1[C@H](N2CCCCC2)[C@@H](O)C[C@@H]1OCc1ccc(-c2ccccc2)cc1,Potency,[1],inactive
same,Potency,[2],inactive
same,Potency,[3],inactive
same,Potency,[4],inactive
same,outcome,[5],inactive
same,Potency,[6],inactive
same,outcome,[7],inactive
same,Potency,[8],inactive
same,Potency,CRL-7250,inactive
CCOC(=O)c1c(CSc2ccccc2)n(C)c2cc(Br)c(O)c(CN(C)C)c12,Potency,[1],inactive
same,Potency,[2],inactive
same,Potency,[3],inactive
same,Potency,[4],inactive
same,Potency,[9],inactive
same,Potency,[10],11.2 µM (active)
same,Potency,[8],inactive
same,Potency,CRL-7250,inactive
OC[C@H]1O[C@@H](Oc2cc(O)cc(C=Cc3ccc(O)cc3)c2)[C@H](O)[C@@H](O)[C@H]1O,Potency,[1],inactive
same,Potency,[2],inactive
same,Potency,[3],inactive
same,Potency,[4],inactive
same,Potency,CRL-7250,inactive
O=C(c1cncc(Br)c1)N1CCC(N2CCCC2)CC1,Potency,[1],inactive
same,Potency,[2],inactive
same,Potency,[3],inactive
same,Potency,[4],inactive
same,Potency,[8],inactive
same,Potency,[11],inactive
same,Potency,CRL-7250,inactive
Cc1ccc(CN2CCNCC2)cc1NC(=O)CNc1ccc(F)c(F)c1,Potency,[1],inactive
same,Potency,[2],inactive
same,Potency,[3],inactive
same,Potency,[4],inactive
same,Potency,[8],inactive
same,Potency,[11],inactive
same,Potency,CRL-7250,inactive
CN(C)CC(=O)N1CCC(c2ccc(NC(=O)c3ncc(C#N)[nH]3)c(C3=CCCCC3)c2)CC1,Potency,[1],inactive
same,Potency,[2],inactive
same,Potency,[3],inactive
same,Potency,[4],inactive
same,Potency,[8],inactive
same,Potency,CRL-7250,inactive
O=C1CCC[C@@H]2[C@H]3CCC[N+]4([O-])CCC[C@@H](CN12)[C@@H]34 (stereo not given in full),Potency,[1],inactive
same,Potency,[2],inactive
same,Potency,[3],inactive
same,Potency,[4],inactive
same,Potency,[8],inactive
same,"activity change, negative = inhibition",[11],-3.17%
same,Potency,CRL-7250,inactive
CCNC(=O)Nc1ccc(Oc2ncnc(N)c2C=NOC)cc1Cl,Potency,[1],inactive
same,Potency,[2],inactive
same,Potency,[3],inactive
same,Potency,[4],inactive
same,Potency,CRL-7250,inactive
CC(C)(Cc1ccc2ccccc2c1)NC[C@@H](O)COc1cccc(Cl)c1C#N,Potency,[1],inactive
same,Potency,[2],inactive
same,Potency,[3],inactive
same,Potency,[4],inactive
same,Potency,CRL-7250,inactive
CCc1nc(-c2cccc(C)c2)c(-c2ccnc(NC(=O)c3ccccc3)c2)s1,Potency,[1],inactive
same,Potency,[2],inactive
same,Potency,[3],inactive
same,Potency,[4],inactive
same,Potency,[10],inactive
same,Potency,[11],25.1 µM (active)
same,Potency,CRL-7250,inactive
CCCCCCCCCC(=O)N[C@@H](Cc1c[nH]c2ccccc12)C(=O)N[C@H](CC(N)=O)C(=O)N[C@@H](CC(=O)O)C(=O)N[C@@H]1C(=O)NCC(=O)N[C@@H](CCCN)C(=O)N[C@@H](CC(=O)O)C(=O)N[C@H](C)C(=O)N[C@@H](CC(=O)O)C(=O)NCC(=O)N[C@H](CO)C(=O)N[C@@H]([C@@H](C)CC(=O)O)C(=O)N[C@@H](CC(=O)c2ccccc2N)C(=O)O[C@@H]1C,Potency,[1],inactive
same,Potency,[2],inactive
same,Potency,[3],inactive
same,Potency,[4],inactive
same,Potency,[12],inactive
same,outcome,[5],inactive [at 26.4 µM]
same,Potency,[6],inactive
same,outcome,[7],inactive
same,Potency,[8],inactive
same,Potency,[11],inactive
same,"activity change, negative = inhibition",[11],-32.9% [at 27.1 µM]
same,Potency,CRL-7250,inactive
CN(C)CC(C)(C)CNc1nn2c(-c3ccccc3)nnc2cc1C1CCC1,Potency,[1],inactive
same,Potency,[2],15.3 µM (active)
same,Potency,[3],2.17 µM (active)
same,Potency,[4],17.2 µM (active)
same,Potency,[8],inactive
same,"activity change, negative = inhibition",[11],-2.68%
same,Potency,CRL-7250,inactive
COC(=O)N1CCN(Cc2cccc(NC(=O)Nc3ccc(C)nc3)c2F)CC1,Potency,[1],inactive
same,Potency,[2],inactive
same,Potency,[3],inactive
same,Potency,[4],inactive
same,Potency,[8],inactive
same,Potency,CRL-7250,inactive
COc1ccc([C@@H]2CNC(=O)C2)cc1OC1CCCC1,Potency,[1],inactive
same,Potency,[2],2.73 µM (active)
same,Potency,[3],3.43 µM (active)
same,Potency,[4],inactive
same,Potency,[8],inactive
same,"activity change, negative = inhibition",[11],2.39%
same,Potency,CRL-7250,inactive
CN1[C@H]2CC(OC(=O)[C@@H](CO)c3ccccc3)C[C@H]1[C@H]1O[C@H]12 (stereo not given in full),"activity change, negative = inhibition",[13]; at 25.7 µM (top of the series),-0.085% (inactive)
same,max response,[13]; measured here: cell count channel max response,9.59%
same,max response,[13]; measured here: lipid channel max response,10.6%
same,"parasite growth, % of DMSO control",[14],96.6%
same,"parasite growth remaining, % of DMSO control (lower = more inhibition)",[15],107%
same,"parasite growth, % of control (lower = inhibition)",[16],72.3%
same,Potency,[1],inactive
same,Potency,[2],inactive
same,Potency,[3],inactive
same,Potency,[4],inactive
same,Potency,CRL-7250,inactive
O=C(O)CCn1c2c(c3ccccc31)C[C@H](NS(=O)(=O)c1ccc(F)cc1)CC2,Potency,[1],inactive
same,Potency,[2],inactive
same,Potency,[3],inactive
same,Potency,[4],inactive
same,Potency,[12],inactive
same,outcome,[5],inactive
same,Potency,[6],inactive
same,outcome,[7],inactive
same,Potency,[8],inactive
same,"activity change, negative = inhibition",[11],-25.2% and -23.3%
same,Potency,CRL-7250,inactive
Nc1[nH]nc2nnc(-c3c(-c4ccccc4)nn4ccccc34)cc12,Potency,[1],inactive
same,Potency,[2],inactive
same,Potency,[3],inactive
same,Potency,[4],inactive
same,Potency,[8],inactive
same,"activity change, negative = inhibition",[11],-11.3%
same,Potency,CRL-7250,inactive
Cc1ccccc1C(C(=O)NC1CCCCC1)N(C(=O)Cn1ccnc1C)c1cccc(F)c1 (stereo not given),Potency,[1],inactive
same,Potency,[2],inactive
same,Potency,[3],inactive
same,Potency,[4],inactive
same,Potency,[8],inactive
same,"activity change, negative = inhibition",[11],-3.95%
same,Potency,CRL-7250,inactive
C[C@@H]1C(=O)O[C@H]2CC34[C@H]5C[C@@H](C(C)(C)C)C36[C@H](OC(=O)[C@@H]6O)O[C@@]4(C(=O)O5)[C@]21O (stereo not given in full),"parasite growth, % of DMSO control",[14],77.1%
same,"parasite growth, % of control (lower = inhibition)",[16],91.1%
same,Potency,[1],inactive
same,Potency,[2],inactive
same,Potency,[3],inactive
same,Potency,[4],inactive
same,Potency,[8],inactive
same,Potency,[11],inactive
same,Potency,CRL-7250,inactive
O=C(CCN1CCN(C(=O)OCc2cc(Cl)cc(Cl)c2)CC1)c1ccc2[nH]c(=O)oc2c1,Potency,[1],inactive
same,Potency,[2],inactive
same,Potency,[3],inactive
same,Potency,[4],inactive
same,Potency,[8],inactive
same,"activity change, negative = inhibition",[11],-26.2%
same,Potency,CRL-7250,inactive
CCN1CCCC1CNC(=O)c1cc(S(N)(=O)=O)ccc1OC (stereo not given),Potency,[17],inactive
same,outcome,[18],inactive
same,Potency,[1],inactive
same,Potency,[2],inactive
same,Potency,[3],inactive
same,Potency,[4],inactive
same,Potency,CRL-7250,inactive
CCN1C[C@H](C)n2c(c(O)c3c(=O)n(Cc4ccc(F)c(Cl)c4)nc(C(=O)NC)c32)C1=O,"parasite growth, % of DMSO control",[14],43.2%
same,"parasite growth remaining, % of DMSO control (lower = more inhibition)",[15],55.9%
same,"parasite growth, % of control (lower = inhibition)",[16],45.4%
same,Potency,[1],inactive
same,Potency,[2],inactive
same,Potency,[3],inactive
same,Potency,[4],inactive
same,Potency,CRL-7250,inactive
